Screening data (PubChem BioAssay)
esBAF inh – inhibitors of esBAF chromatin remodeling in mouse ES cells. Bmi1-luciferase knock-in reporter, 24 h; 100% = twice the neutral-well signal. reporter increase, % at 12.5 µM. actives 2% (n = 350,000); in the data active = activation above about 40%; inconclusive = no clear call, values can overlap the other calls;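 also: a rise in the Bmi1 reporter signal indicates esBAF inhibition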
Ecoli rRNA inh – selective bacterial rRNA inhibition in E. coli; E. coli WT GFP vs humanized-ribosome RFP mutants, fluorescence, 24 h; stronger effect = lower value; DMSO median 0, no signal -100; GFP signal change (wild-type ribosome), % (concentration not given with the values); actives 1.6% (n = 350,000);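 active = significant combined selectivity score with lowered wild-type GFP, culture density cut under 30%, mutant RFP and density less affected; inactive = any of these conditions unmet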
MITF act – increases MITF-driven TRPM1 promoter luciferase signal. SK-MEL-5 TRPM1-promoter luciferase, 24 h; % of positive control, neutral wells = 0. activation, % at 12.5 µM. actives 0.75% (n = 300,000);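 active = mean activation of at least 80% with every replicate also reaching 80%; inconclusive = mean reaches 80% but some replicate falls short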
AF4-AF9 inh – blocks AF4 peptide binding to human AF9. P42568. AlphaScreen, biotin-AF4 peptide binding to FLAG-AF9. inhibition, % at 10 µM. actives 0.47% (n = 350,000);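 active = every replicate reaching a set inhibition limit, whatever the replicate mean, cut at about 25% in these data; inconclusive = mean inhibition reaches that limit but some replicates miss it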
Target sequence (P42568 whole entry, looked up): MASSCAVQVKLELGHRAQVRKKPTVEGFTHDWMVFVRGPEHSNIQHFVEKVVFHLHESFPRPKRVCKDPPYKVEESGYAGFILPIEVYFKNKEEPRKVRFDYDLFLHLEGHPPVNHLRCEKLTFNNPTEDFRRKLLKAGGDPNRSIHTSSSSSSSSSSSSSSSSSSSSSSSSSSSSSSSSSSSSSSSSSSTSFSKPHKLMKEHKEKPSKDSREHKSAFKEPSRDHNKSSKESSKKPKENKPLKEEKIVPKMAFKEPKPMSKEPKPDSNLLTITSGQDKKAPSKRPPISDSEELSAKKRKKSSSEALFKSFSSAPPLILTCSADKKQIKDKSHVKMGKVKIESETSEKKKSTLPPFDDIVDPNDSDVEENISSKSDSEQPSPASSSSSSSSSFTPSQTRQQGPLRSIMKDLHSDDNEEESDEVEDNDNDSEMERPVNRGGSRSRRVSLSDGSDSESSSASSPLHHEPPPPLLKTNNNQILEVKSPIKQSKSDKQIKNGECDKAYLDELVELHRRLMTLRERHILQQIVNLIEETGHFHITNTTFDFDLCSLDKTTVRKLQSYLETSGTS
Wnt bcat act – Wnt/beta-catenin pathway activation; actives 1.2% (n = 300,000); Wnt/beta-catenin reporter cell assay, activator, plate reader; activation, % at 9.35 µM; in the data active = activation above about 30%, passing the limit was not always enough; inconclusive = no clear call, values can overlap the other calls
A number is an active result; – = inactive; ? = inconclusive; · = no result shown. Shown are actives, neighbours in structure and some others; about 3.7% of the full set was active somewhere.

SMILES | esBAF inh | Ecoli rRNA inh | MITF act | AF4-AF9 inh | Wnt bcat act
CCCNC(=O)NC(C)C12CC3CC(CC(C3)C1)C2 (stereo not drawn) | – | – | – | – | –
O=C(O)C1C2CCC(C2)C1C(=O)NCCc1ccc(F)cc1 (stereo not drawn) | – | – | – | – | –
NC(=S)NN=C1CCCCCCCC1 | · | – | – | – | –
Cc1ccc(O)c(-c2cc(-c3cccc(F)c3)n[nH]2)c1 | – | · | – | · | –
O=C(c1cc(COc2ccc(F)cc2Cl)on1)N1CCCCCCC1 | – | – | – | – | –
O=C1NCCOCn2nncc2CC[C@@H]1Cc1ccc(-c2ccccc2)cc1 | · | – | · | · | ·
Cc1ccc(NC(=O)Nc2ccc3c(c2)OCO3)c(OC(F)F)c1 | 49 | – | 106 | – | 38
Cc1cccc(OCCNc2ccc(C(F)(F)F)cc2[N+](=O)[O-])c1 | · | · | 90 | · | ·
CCN(CC)C(=O)c1csc(Nc2cccc3ccccc23)n1 | – | – | · | – | –
C[C@@H]1CCCCO[C@H](CN(C)C(=O)Cc2ccccc2)[C@@H](C)CN([C@@H](C)CO)C(=O)c2cc(NS(=O)(=O)c3cccs3)ccc2O1 | – | – | · | – | ·
CCCCNS(=O)(=O)c1ccc2nc(SCC(=O)Nc3sccc3C#N)[nH]c2c1 | · | · | – | · | –
Cn1c(SCc2ccccc2Cl)nnc1-c1cnccn1 | 68 | · | – | · | ·
Cc1ccc(C)c(NC(=O)c2cc3ccccn3n2)c1 | – | – | – | – | 50
O=C(Cc1ccncc1)Nc1ccc2c(c1)[C@H]1C[C@@H](CC(=O)NC3CCCC3)O[C@@H](CO)[C@H]1O2 | – | – | · | – | ·
CC(C)CC1NC(=O)N(CC(=O)c2ccc3c(c2)OCCO3)C1=O (stereo not drawn) | – | · | · | · | 33
COc1ccc(CNC(=O)Cn2cccc2C(=O)c2ccccc2C)cc1 | 47.2 | – | – | – | –
CN(Cc1ccc(Cl)cc1)C(=O)c1[nH]c(C(F)(F)F)nc1-c1ccccc1 | – | – | · | – | –
Cn1ccsc1=NC(=O)c1ccc(S(=O)(=O)C(F)F)cc1 | 58 | – | – | – | –
COCCC(=O)N1CCCC(C(=O)c2ccc(Oc3ccccc3)cc2)C1 (stereo not drawn) | – | – | – | – | –
COc1ccccc1-c1nc2c3ccccc3nc(=S)n2[nH]1 | – | -27 | – | – | –
Cc1ccc2oc(-c3cccc(NC(=O)C4CCCO4)c3)nc2c1 (stereo not drawn) | 79.1 | · | – | · | ·
CCOc1ncccc1C(=O)OCC(=O)Nc1cccc(C(C)=O)c1 | – | · | – | · | ·
O=C1C(Cl)=C(Nc2ccccc2O)C(=O)N1c1ccccc1 | – | · | · | · | 55
Cc1noc(C)c1-c1ccc(C(=O)NCC2CC2)c2occc12 | – | – | · | – | –
CN1CCN(S(=O)(=O)Cc2ccc(Cl)cc2)CC1 | · | – | · | · | –
SMILES | esBAF inh | Ecoli rRNA inh | MITF act | AF4-AF9 inh | Wnt bcat act
O=C(C[C@H]1CC[C@@H](NC(=O)C2CCOCC2)[C@H](CO)O1)NCC1CCCCC1 | – | – | · | – | ·
CCc1ccccc1NC(=O)COc1ccc2oc(-c3ccc(OC)cc3)cc(=O)c2c1 | · | – | – | – | –
O=c1c2ccccc2oc2ccc(-c3ccc4cc[nH]c4c3)cc12 | – | · | 104 | · | ·
COc1ccc(-c2cc3nc(C)cc(N)n3n2)cc1 | – | · | – | · | ·
COc1ccc(CCNC(=O)c2cc(-c3cccs3)on2)cc1OC | – | – | – | – | –
C[C@H]1CN([C@@H](C)CO)C(=O)c2cccc(N(C)C)c2O[C@@H]1CN(C)S(=O)(=O)c1ccccc1 | – | – | · | – | ·
O=C(CSc1ccc(-c2nc3ccccc3[nH]2)cn1)Nc1ccc(S(=O)(=O)N2CCCC2)cc1 | · | · | – | · | 41
CCCNc1nc(N2CCCC2)nc(N2CCCC2)n1 | – | -21 | – | – | –
O=C(OCC(=O)N(Cc1ccccc1)Cc1ccccc1)c1cccc(O)c1 | – | – | – | – | –
COc1ccc(-n2cnc3cc(C(=O)N4CCOCC4)ccc32)cc1 | 43.5 | – | – | – | –
CC(=O)c1ccc(N2CCN(C(=O)/C=C/c3cccs3)CC2)cc1 | · | – | – | – | –
Cc1ccc2oc3ccccc3c(=O)c2c1 | 62 | – | 101 | – | –
CC1=CN2C(=N)/C(=C\c3cn(CCCOc4ccccc4)c4ccccc34)C(=O)N=C2S1 | · | · | – | · | ·
COc1ccc(-c2nc3ccc(C)cn3c2Cc2cccc(F)c2)cc1OC | – | – | · | – | –
COc1ccc(-c2[nH]ncc2CNC(C)CCn2cccn2)cc1F (stereo not drawn) | – | – | – | – | –
C[C@@H]1CN([C@@H](C)CO)C(=O)c2cc(NC(=O)NC3CCCCC3)ccc2O[C@H]1CN(C)Cc1ccc(-c2ccccc2)cc1 | – | – | · | – | ·
CCC(C(=O)NN1C(=O)c2ccccc2C1=O)c1ccccc1 (stereo not drawn) | · | – | – | – | –
Clc1cc(Cl)c2nc(N3CCOCC3)sc2c1 | 61.3 | · | · | · | 41.9
c1ccc(-c2ccc3c(n2)CCCN3Cc2ccccn2)cc1 | · | – | · | – | 35
CN(C)CC/C=C1/c2cc(F)ccc2Sc2ccc(Cl)cc21 | – | -50 | · | 37 | –
S=C(c1ccc(-c2ccc(Cl)cc2Cl)o1)N1CCCC1 | · | – | · | – | 33
COc1ccc(N2CC(C(=O)Nc3nc4ccc(F)cc4s3)CC2=O)c(OC)c1 (stereo not drawn) | · | -30.5 | – | – | –
O=S1(=O)N[C@H](Cc2ccccc2)COc2cc(N3CCC[C@H]3CO)ccc21 | · | – | · | – | –
CC(=O)c1cccc(NC(=O)c2ccc(N(C)S(=O)(=O)c3ccc(C)cc3)cc2)c1 | – | -24 | – | – | –
CN(CCc1ccccc1)C(=O)c1cc(COc2ccc(F)cc2Cl)on1 | 42.8 | – | – | – | –
SMILES | esBAF inh | Ecoli rRNA inh | MITF act | AF4-AF9 inh | Wnt bcat act
COc1ccc2c3c(n(C)c2c1)[C@H](CO)N(C(=O)c1cnccn1)CC31CN(C(C)=O)C1 | · | – | · | – | ·
O=C(NCC1CCCO1)c1cc(-c2ccccc2F)no1 (stereo not drawn) | 57 | – | – | – | –
Fc1cccc(COc2ccccc2C(=S)N2CCCC2)c1 | – | -30.0 | – | – | –
Cc1ccc(S(=O)(=O)N2C[C@H]3[C@H]4C(=O)N(c5ccccc5)C(=O)[C@H]4C[C@H](OC(=O)NC4CC4)[C@@]3(O)C2)cc1 | – | – | · | – | –
Cc1ccc(Oc2cnc3ccccc3n2)cc1 | – | · | 109 | · | ·
CC(C)c1ccc2c(c1)C(c1cccs1)=NNC(c1ccncc1)=N2 | – | – | – | – | –
Cc1ccc(NC(=S)N2CCCC2)cc1C | – | – | – | – | –
OCc1cn(-c2ccccc2)nc1-c1cc2ccccc2o1 | ? | – | – | – | 57
CC(C)OCCCNC(=O)C1CCC(CNS(=O)(=O)c2cccc3nsnc23)CC1 (stereo not drawn) | – | · | · | · | ·
CCOC(=O)C1CCN(Cc2nc3ccc([N+](=O)[O-])cc3c(=O)n2-c2ccc(OC)cc2OC)CC1 | 47.6 | – | – | – | –
O=C(Nc1cccc(Cl)c1)c1ccc2c(=O)n3c(nc2c1)CCCCC3 | · | · | – | · | ·
